sEH act = activators of human soluble epoxide hydrolase; P34913; purified human sEH enzymatic activity, activator screen; activation, % at 2 µM; 0.04% of 91,000 active; in the data active = activation above about 37%
CYP2C19 inhib = inhibitors of human CYP2C19. 21% of 96,000 active. inhibition, % at 5 µM. CYP2C19 Supersomes, luciferin-H EGE luminescence, 30 min;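 active = CYP2C19 inhibition above a set limit at 5 µM in the primary screen, cut at about 50% in these data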;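 note: plate controls were negative control wells for no effect and 2.5 mM tranylcypromine positive control for full effect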
CYP2C9 inhib = human CYP2C9 inhibition; P11712; CYP2C9 Supersomes, luciferin-H conversion, luminescence; inhibition, % at 5 µM; 20% of 96,000 active; AID 777;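 active = blocking of liver enzyme CYP2C9 beyond about 50% at 5 µM, limit read from the data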
CYP2C19 activ = cytochrome P450 2C19 (human) activation | activation factor at 5 µM | P33261 | 96,000 tested, under 10 active | recombinant CYP2C19, luciferin-H EGE luminescence; active compounds read high; 0 = fully inhibited enzyme, 1 = untreated enzyme | AID 1025;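 active = activation factor of at least 2 at 5 µM in the primary screen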;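 note: 0 = wells with 2.5 mM tranylcypromine and 1 = vehicle-only wells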
sEH inh = inhibitors of human soluble epoxide hydrolase; P34913; AID 707; 0.34% of 91,000 active; inhibition, % at 2 µM; recombinant human sEH enzymatic activity assay; in the data active = inhibition above about 80%
CYP2C9 activ = increases human cytochrome P450 2C9 activity; 1.4% of 96,000 active; recombinant CYP2C9, luciferin-H conversion, luminescence; active compounds read high; factor 1 = untreated enzyme, 0 = blocked; P11712; activation factor at 5 µM;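 active = activation factor of 2 or more for CYP2C9 at a 5 µM dose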;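 note: 0 = sulfaphenazole-blocked wells and 1 = vehicle-only wells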
Numbers without * were called inactive; . = no result given. Hits are enriched below; roughly 27% of the tested compounds scored in any of these assays.

SMILES | sEH act | CYP2C19 inhib | CYP2C9 inhib | CYP2C19 activ | sEH inh | CYP2C9 activ
CCCOC(=O)CSc1nnc(-c2ccccc2Cl)o1 | -1 | 67* | -7 | 0.3 | 0 | 1.1
CCOC(=O)c1cc(-c2ccc(C)cc2)n(CCC(=O)NC(C)CC)c1C (stereo unspecified) | 8 | 64* | 48 | 0.4 | -9 | 0.5
CCOC(=O)c1nnn(-c2nonc2-n2cccc2)c1C | 24 | 44 | 41 | 0.6 | -29 | 0.6
OCCSc1ncnc2c1oc1ccccc12 | -2 | 22 | 22 | 0.8 | 3 | 0.8
OCCN(Cc1ccccc1)CC1CCCCC1 | -5 | 2 | -5 | 1 | 5 | 1
COc1ccc(-n2nnnc2Sc2ccc(S(=O)(=O)N3CCOCC3)cn2)cc1 | . | 12 | 28 | 0.9 | . | 0.7
Cc1cccc(N(CC(N)=O)C2SC(=O)N(c3ccccc3)C2=O)c1 (stereo unspecified) | 9 | 9 | -17 | 0.9 | -9 | 1.2
O=C(/C=C/c1cc([N+](=O)[O-])ccc1OC(F)F)NCc1ccc(F)cc1 | -3 | 34 | -7 | 0.7 | 1 | 1.1
O=C(NCC(c1cccs1)N1CCOCC1)c1ccco1 (stereo unspecified) | . | 44 | 36 | 0.6 | . | 0.6
OCC1(CO)COC2(CCCC2)N1 | 10 | -18 | -22 | 1.2 | -12 | 1.2
CCOC(=O)c1c(-c2ccccc2)csc1NC(=O)c1ccc(S(=O)(=O)N2CC(C)OC(C)C2)cc1 (stereo unspecified) | 17 | 39 | 77* | 0.6 | -19 | 0.2
COc1ccc(Cl)cc1C(=O)CSc1nnnn1C1CCCC1 | -3 | 76* | 6 | 0.2 | 3 | 0.9
COC(=O)c1cc(C(=O)c2cccc(Cl)c2Cl)cn1C | 0 | 90* | -96 | 0.1 | 2 | 2*
CCOc1ccc(C(=O)NC(=S)Nc2ccccn2)cc1[N+](=O)[O-] | 8 | . | . | . | -10 | .
COC(=O)c1ccc(COc2ccc(-c3nn[nH]n3)cc2)cc1 | 0 | 30 | 39 | 0.7 | 1 | 0.6
CCOC(=O)C1CCCN(S(=O)(=O)c2ccc(Br)c(OC)c2)C1 (stereo unspecified) | -11 | 71* | 27 | 0.3 | 13 | 0.7
COC1Cc2ccccc2N(C(=O)N2CCN(CCO)CC2)c2ccccc21 (stereo unspecified) | 15 | 32 | -5 | 0.7 | -18 | 1.1
Cc1ccc(N2CC(C(=O)OCc3ccccc3)CC2=O)cc1 (stereo unspecified) | 8 | 30 | 9 | 0.7 | -8 | 0.9
C=CCn1c(=O)c2c3c(sc2n2c(Nc4ccccc4)nnc12)CCCC3 | -2 | 44 | 35 | 0.6 | 5 | 0.6
Cc1[nH]n(C(C)(C)C)c(=O)c1Sc1ccc(Cl)cc1 | 7 | 54* | 54* | 0.5 | -7 | 0.5
Cc1ccc(CCNC(=O)C2CCCN(C(=O)N(C)C)C2)cc1 (stereo unspecified) | -51 | 14 | 2 | 0.9 | 50 | 1
CCOC(=O)N1CCN(C(=O)C2COc3ccccc3O2)CC1 (stereo unspecified) | . | 13 | 3 | 0.9 | . | 1
Clc1cccc(CSc2nnc(-c3ccccn3)n2Cc2ccco2)c1 | 4 | 50* | 85* | 0.5 | -2 | 0.2
Cc1cc(C)n(-c2nnc3n2N=C(c2ccccc2)CS3)n1 | -4 | 51* | 23 | 0.5 | 4 | 0.8
COc1cccc(CNc2ccc(S(N)(=O)=O)cc2)c1OC | 2 | -1 | -9 | 1 | 1 | 1.1
SMILES | sEH act | CYP2C19 inhib | CYP2C9 inhib | CYP2C19 activ | sEH inh | CYP2C9 activ
Cc1ccnc(NS(=O)(=O)c2ccc(CC(C)C)cc2)c1 | -1 | 72* | 38 | 0.3 | 0 | 0.6
CCOc1cccc(-c2nnc3sc(-c4cc(OC)c(OC)c(OC)c4)nn23)c1 | . | 36 | 63* | 0.6 | . | 0.4
CCN(CC)S(=O)(=O)c1csc(C(=O)NC2CCCCC2)c1 | -52 | 2 | 62* | 1 | 52 | 0.4
O=C(O)CSc1nnc(-c2cc3ccccc3o2)n1-c1ccccc1 | 3 | -11 | -9 | 1.1 | -9 | 1.1
CNc1nc2c(c(=O)[nH]c(=O)n2C)n1CCOC | -2 | 6 | 4 | 0.9 | 4 | 1
CCC(c1nnnn1CCOC)N1CCN(c2cccc(C(F)(F)F)c2)CC1 (stereo unspecified) | 1 | 69* | 55* | 0.3 | -1 | 0.4
O=C1c2ccccc2C(O)N1CCN1CCOCC1 (stereo unspecified) | 0 | . | . | . | 0 | .
CCOc1ncccc1C(=O)OCC(=O)c1cc(C)n(Cc2ccco2)c1C | -8 | 80* | -127 | 0.2 | 8 | 2.3*

Source: PubChem BioAssay
